Test results as given in PubChem BioAssay AID1159580 (chemical genetic matrix, 2015).
Where “and” joins values, the source holds several entries; their conditions need not be identical. Equal values may be shown once. Out of some 5,500 compounds screened, about 2,000 (36%) were called active. Another 18% or so got no clear call; they are omitted. Rule as the data show it: active = normalized growth mostly below about 0.91 (no sharp cut-off); inconclusive = no clear call, values can overlap the other calls; inactive = mostly above about 0.92. This is one part of the list.

Assay: chemical genetic growth profiling, strain panel (AID 1159580);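 also: tested at 20 µM; growth read once vehicle control cultures reached saturation at 30 °C; 1 = growth at the plate median or of vehicle wells; lower values mean less growth of the strain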
Settings: S. cerevisiae deletion strains, growth OD

Measured: normalized growth

Cc1cc(=O)n(-c2ccccc2)n1C
inactive: locus YAL013W, strain DEP1, hits give low values 1.02 | locus YAL021C, strain ccr4, hits give low values 0.962 | locus YAL026C, strain drs2, hits give low values 1 | locus YAL030W, strain snc1, hits give low values 1 | locus YBL061C, strain skt5, hits give low values 0.992 | locus YBR009C, strain hhf1, hits give low values 1.06 | locus YBR021W, strain FUR4, hits give low values 1 | locus YBR023C, strain chs3, hits give low values 0.987 | locus YBR171W, strain sec66, hits give low values 0.987 | locus YBR229C, strain ROT2, hits give low values 1.01 | locus YBR231C, strain swc5, hits give low values 1.01 | locus YBR279W, strain paf1, hits give low values 0.995 | locus YCL011C, strain gbp2, hits give low values 0.995 | locus YCL016C, strain dcc1, hits give low values 0.979 | locus YCL029C, strain bik1, hits give low values 0.996 | locus YCL061C, strain MRC1, hits give low values 0.981 | locus YCL069W, strain vba3, hits give low values 0.997 | locus YCR088W, strain abp1, hits give low values 0.991 | locus YDL005C, strain med2, hits give low values 0.991 | locus YDL035C, strain GPR1, hits give low values 1.04 | locus YDL040C, strain nat1, hits give low values 0.991 | locus YDL074C, strain BRE1, hits give low values 1.02 | locus YDL101C, strain DUN1, hits give low values 0.999 | locus YDL185W, strain tfp1, hits give low values 0.994 | locus YDL192W, strain arf1, hits give low values 0.989 | locus YDR001C, strain nth1, hits give low values 0.983 | locus YDR069C, strain doa4, hits give low values 1.02 | locus YDR101C, strain arx1, hits give low values 0.983 | locus YDR137W, strain rgp1, hits give low values 0.978 | locus YDR159W, strain sac3, hits give low values 1.01 | locus YDR162C, strain NBP2, hits give low values 1.04 | locus YDR195W, strain ref2 0.998 | locus YDR297W, strain sur2, hits give low values 0.99 | locus YDR318W, strain mcm21, hits give low values 0.989 | locus YDR334W, strain swr1, hits give low values 0.986 | locus YDR335W, strain msn5, hits give low values 0.992 | locus YDR388W, hits give low values 0.986 | locus YDR392W, strain spt3, hits give low values 0.94 | locus YDR502C, strain sam2, hits give low values 0.994 | locus YEL003W, strain gim4, hits give low values 1 | locus YEL037C, strain rad23, hits give low values 0.995 | locus YEL061C, strain CIN8 (second series), hits give low values 0.99 | locus YEL061C, strain CIN8, hits give low values 1 | locus YER015W, strain faa2, hits give low values 0.985 | locus YER016W, strain bim1, hits give low values 0.996 | locus YER110C, hits give low values 0.987 | locus YER111C, strain swi4, hits give low values 0.984 | locus YER155C, strain BEM2 (second series), hits give low values 1.01 | locus YER155C, strain BEM2, hits give low values 1 | locus YER167W, strain BCK2, hits give low values 1.02 | locus YFR010W, strain ubp6, hits give low values 1 | locus YGL078C, strain dbp3, hits give low values 0.982 | locus YGL086W, strain mad1, hits give low values 0.989 | locus YGL167C, strain pmr1, hits give low values 0.996 | locus YGL173C, strain kem1, hits give low values 0.992 | locus YGL227W, strain vid30, hits give low values 0.993 | locus YGL240W, strain doc1, hits give low values 1 | locus YGL248W, strain PDE1, hits give low values 0.999 | locus YGL253W, strain hxk2, hits give low values 0.975 | locus YGR078C, strain PAC10, hits give low values 1 | locus YGR135W, strain pre9, hits give low values 1 | locus YGR229C, strain SMI1, hits give low values 1.04 | locus YGR252W, strain gcn5, hits give low values 1 | locus YHR013C, strain ard1, hits give low values 0.982 | locus YHR027C, strain rpn1, hits give low values 1.02 | locus YHR030C, strain SLT2, hits give low values 1.01 and 0.973 | locus YHR079C, strain IRE1 (second series), hits give low values 0.984 | locus YHR079C, strain IRE1, hits give low values 1.03 | locus YHR094C, strain hxt1, hits give low values 0.986 | locus YHR129C, strain ARP1, hits give low values 1.01 | locus YHR142W, strain chs7, hits give low values 0.963 | locus YHR200W, strain rpn10, hits give low values 1 | locus YIL066C, strain RNR3, hits give low values 1.04 | locus YIL073C, strain SPO22, hits give low values 1.03 | locus YIL125W, strain kgd1, hits give low values 0.986 | locus YIR030C, strain dcg1, hits give low values 0.987 | locus YJL095W, strain BCK1 (second series), hits give low values 0.999 | locus YJL095W, strain BCK1, hits give low values 1 and 1.01 | locus YJL115W, strain asf1, hits give low values 0.994 | locus YJL129C, strain trk1, hits give low values 0.978 | locus YJL134W, strain LCB3, hits give low values 1.01 | locus YJL154C, strain vps35, hits give low values 0.991 | locus YJL164C, strain tpk1, hits give low values 1.02 | locus YJL166W, strain qcr8, hits give low values 0.953 | locus YJL168C, strain set2, hits give low values 0.983 | locus YJL187C, strain SWE1 (second series), hits give low values 0.987 | locus YJL187C, strain SWE1, hits give low values 0.996 | locus YJR043C, strain POL32, hits give low values 1.04
